These results are taken from PubChem BioAssay (NCATS).

Results filed as inconclusive are left out. Calls of active or inactive are those of the source. Unless noted, the call rests on the fitted dose curve; in most records, active means well fitted curve in the direction sought with a large enough effect; inconclusive means small, poorly fitted or top-dose-only effect, or another doubt; inactive means no such curve, though single readings can be large; an effect the other way counts as inactive or inconclusive.

For assay [1], the target named is Nucleoprotein (Lymphocytic choriomeningitis virus (strain Armstrong)) (UniProt P09992). In words: qHTS for Inhibitors of the Functional Ribonucleoprotein Complex (vRNP) of Lymphocytic Choriomeningitis Arenaviruses (LCMV): LCMV Primary Screen - GLuc reporter signal (AID 1347086; calls by dose curve; further: series mostly up to about 57 µM; nearly all actives have a fitted effect of over 70% in size).
Sequence of Nucleoprotein (Lymphocytic choriomeningitis virus (strain Armstrong)) (P09992 whole entry, looked up): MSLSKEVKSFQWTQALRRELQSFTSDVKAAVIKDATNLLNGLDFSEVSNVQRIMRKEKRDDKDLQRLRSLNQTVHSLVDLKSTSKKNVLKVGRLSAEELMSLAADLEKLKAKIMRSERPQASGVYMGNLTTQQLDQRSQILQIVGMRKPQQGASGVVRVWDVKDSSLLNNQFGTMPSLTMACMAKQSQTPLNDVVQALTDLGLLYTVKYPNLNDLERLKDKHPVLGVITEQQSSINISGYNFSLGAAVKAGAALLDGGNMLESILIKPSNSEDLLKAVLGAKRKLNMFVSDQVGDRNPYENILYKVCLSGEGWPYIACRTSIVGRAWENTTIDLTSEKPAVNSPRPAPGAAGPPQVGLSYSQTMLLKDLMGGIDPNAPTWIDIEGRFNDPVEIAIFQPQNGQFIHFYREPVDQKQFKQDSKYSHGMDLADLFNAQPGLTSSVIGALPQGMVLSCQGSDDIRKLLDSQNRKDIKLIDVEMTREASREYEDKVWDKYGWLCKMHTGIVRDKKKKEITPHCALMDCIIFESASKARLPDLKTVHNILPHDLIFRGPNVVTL
A short description of assay [2]: qHTS of pediatric cancer cell lines to identify multiple opportunities for drug repurposing: Primary screen for TC32 cells (AID 1347089). Further: nearly all actives have a fitted effect of over 60% in size. The essentials: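 qHTS, TC32, 48 h drug treatment, CellTiter-Glo luminescence as a proxy for metabolically active cells; primary top concentration 46 µM (MIPE 11-pt, NPC 8-pt); confirmatory 11-pt.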
For orientation: Quantitative high-throughput screening tests each substance at several concentrations.

The nature of assay [3]: qHTS of pediatric cancer cell lines to identify multiple opportunities for drug repurposing: Primary screen for DAOY cells (AID 1347090). Further: nearly all actives have a fitted effect of over 55% in size. Further: potency means the concentration at half of the fitted maximal effect. In a few lines:
(§1)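 Cell viability, CellTiter-Glo luminescence; 500-1,000 cells/well, 8- or 11-point titration, 48 h compound exposure at 37 degrees C, 5% CO2. Controls: DMSO neutral, bortezomib 2.3 µM final as positive.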

Assay [4] is described as follows: qHTS of pediatric cancer cell lines to identify multiple opportunities for drug repurposing: Primary screen for SJ-GBM2 cells (AID 1347091). Further: potency means the concentration at half of the fitted maximal effect. In a few lines:
as §1

The nature of assay [5]: qHTS of pediatric cancer cell lines to identify multiple opportunities for drug repurposing: Primary screen for A673 cells (AID 1347092). Further: nearly all actives have a fitted effect of over 45% in size. Further: potency means the concentration at half of the fitted maximal effect. In a few lines: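 Luminescence from CellTiter-Glo, taken after 15 min at room temperature, served as the proxy for metabolically active cells following 48 h treatment. Both potency and efficacy were taken from curves fitted to the titration data.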

A short description of assay [6]: qHTS of pediatric cancer cell lines to identify multiple opportunities for drug repurposing: Primary screen for BT-37 cells (AID 1347094). Further: potency means the concentration at half of the fitted maximal effect. In a few lines: (§2)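 Cells plated at 500-1,000/well in growth medium, compounds added after 5 h. MIPE tested at 11 points (from 0.78 nM), NPC at 8 points (from 0.59 nM). CellTiter-Glo luminescence after 48 h; concentration-response curves from primary screen.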

Assay [7] is described as follows: qHTS of pediatric cancer cell lines to identify multiple opportunities for drug repurposing: Primary screen for NB-EBc1 cells (AID 1347095). Further: potency means the concentration at half of the fitted maximal effect. In a few lines:
as §2

Assay [8] can be described thus: qHTS of pediatric cancer cell lines to identify multiple opportunities for drug repurposing: Primary screen for U-2 OS cells (AID 1347096). Further: nearly all actives have a fitted effect of over 50% in size. The essentials:
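Cells (500-1,000/well) rested 5 h, then received compounds for 48 h; metabolically active cells were measured by CellTiter-Glo luminescence. Final concentrations spanned up to 46 µM (MIPE, 11-point) or 0.59 nM-46 µM (NPC, 8-point) in primary screens, 11-point in follow-ups.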

Assay [9] can be described thus: qHTS of pediatric cancer cell lines to identify multiple opportunities for drug repurposing: Primary screen for Saos-2 cells (AID 1347097). Further: nearly all actives have a fitted effect of over 40% in size. Further: potency means the concentration at half of the fitted maximal effect. The essentials: as §2
Assay [10] can be described thus: qHTS of pediatric cancer cell lines to identify multiple opportunities for drug repurposing: Primary screen for SK-N-MC cells (AID 1347093). Further: potency means the concentration at half of the fitted maximal effect. In a few lines: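 Metabolically active cells were quantified by ATP-dependent luminescence (CellTiter-Glo, 15 min at room temperature) following 48 h treatment. Cells had been plated at 500-1,000 per well and settled for 5 h beforehand.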

As for `NC1(c2ccccc2)CCCCC1`, the Potency result in [1], in assay [2], in assay [3], in assay [4], in assay [6] and in assay [7] was “inactive” each time. For the same compound, the Potency entry in assay [8] and in assay [9] was “inactive” each time. Also, the Potency in assay [5] was 30.3 µM (active).
In the case of `CC(C)=C[C@@H]1[C@@H](C(=O)OCc2coc(Cc3ccccc3)c2)C1(C)C`, the Potency entry in assay [1], in assay [2], in assay [3], in assay [4], in [5] and in [6] was “inactive” each time. Moreover, the Potency entry in assay [7], in assay [8] and in assay [9] was “inactive” each time.
Take `CC[C@H]1C[C@@H]2C[C@H]3c4[nH]c5ccc(OC)cc5c4CCN(C2)[C@@H]13`: the Potency entry in [1], in assay [2], in assay [4], in [7] and in [8] was “inactive” in each case. For the same compound, the Potency in [3] was 37.8 µM (active).
For the compound `CN1C2CCC(C)(C)C1CC(OC(=O)C(O)(c1cccs1)c1cccs1)C2` (stereo not drawn), the Potency result in assay [1], in assay [2], in [3], in assay [5], in [10] and in assay [6] was “inactive” in each case. Moreover, the Potency entry in assay [7], in [8] and in assay [9] was “inactive” in each case.
Consider `CCN(Cc1ccc(Cl)nc1)/C(=C/[N+](=O)[O-])NC`, for which the Potency entry in assay [1], in assay [2], in assay [3], in assay [4], in assay [5] and in [10] was “inactive” throughout. Further, the Potency result in assay [6], in assay [7], in assay [8] and in assay [9] was “inactive” throughout.
As for `O=C(O)Cc1ccccc1`, the Potency result in assay [1], in assay [2], in assay [3], in [4], in assay [5] and in assay [6] was “inactive” throughout. For the same compound, the Potency result in assay [7], in assay [8] and in assay [9] was “inactive” in each case.
Consider `CCC(=O)O[C@H]1CC[C@H]2[C@@H]3CCC4=CC(=O)CC[C@]4(C)[C@H]3CC[C@]12C`, for which the Potency result in [1], in assay [2], in [3], in assay [4], in [5] and in assay [6] was “inactive” throughout. The Potency entry in assay [7], in [8] and in [9] was “inactive” throughout.
For the compound `CN1CCC(N(Cc2ccccc2)c2ccccc2)CC1`, the Potency result in [1], in assay [2], in assay [3], in assay [4], in [5] and in assay [6] was “inactive” each time. Also, the Potency entry in assay [7], in assay [8] and in assay [9] was “inactive” in each case.
As for `Cc1ncc2n1-c1ccc(Cl)cc1C(c1ccccc1F)=NC2`, the Potency entry in assay [1], in assay [2], in assay [3], in [4], in assay [5] and in assay [10] was “inactive” each time. Further, the Potency entry in assay [7], in assay [8] and in assay [9] was “inactive” throughout.
`CN1CCc2cc(Cl)c(O)cc2[C@H]2c3ccccc3CC[C@@H]21`: the Potency entry in assay [1], in assay [2], in assay [3], in assay [4], in assay [5] and in assay [10] was “inactive” in each case. Further, the Potency result in assay [7], in assay [8] and in [9] was “inactive” each time.
For the compound `CCN(CC)Cc1nccn1-c1ccc([N+](=O)[O-])cc1C(=O)c1ccccc1Cl`, the Potency result in assay [1], in assay [2], in assay [3], in assay [4], in [5] and in assay [6] was “inactive” in each case. For the same compound, the Potency entry in assay [7], in assay [8] and in assay [9] was “inactive” in each case.
For `CCCOC(=O)Cc1ccc(OCC(=O)N(CC)CC)c(OC)c1`, the Potency entry in [1], in [2], in assay [3], in assay [4], in [5] and in assay [10] was “inactive” in each case. In addition, the Potency result in assay [6], in assay [7], in assay [8] and in [9] was “inactive” each time.
With `Nc1ccc(N)cc1`, the Potency result in assay [1], in [2], in assay [3], in assay [4], in assay [6] and in [8] was “inactive” in each case. Moreover, in [5], the Potency is 21.1 µM (active).
Take `CC[C@H]1C[C@H]2[C@@H]3CCC4=CC(=O)CC[C@@H]4[C@H]3CC[C@]2(C)[C@H]1O`: the Potency result in assay [1], in assay [2], in assay [3], in assay [4], in [5] and in assay [6] was “inactive” each time. The Potency entry in assay [7], in assay [8] and in assay [9] was “inactive” throughout.
With `O=C(N[C@@H]1N=C(c2ccccc2F)c2cccc3c2N(CC3)C1=O)c1cc2ccccc2[nH]1`, the Potency result in assay [1], in assay [2], in assay [4], in [6], in assay [7] and in assay [8] was “inactive” throughout.
`CC1COC2(c3ccccc3Cl)c3cc(Cl)ccc3NC(=O)CN12` (stereo not drawn): the Potency entry in [1], in [2], in assay [3], in assay [5], in assay [10] and in assay [6] was “inactive” each time. Besides, the Potency result in [7], in [8] and in assay [9] was “inactive” each time.
For `CCC(=O)C(CCN(C)C)(c1ccccc1)c1ccccc1`, the Potency result in [2], in assay [3], in [4], in assay [5], in assay [10] and in assay [6] was “inactive” throughout. Further, the Potency entry in [7], in assay [8] and in assay [9] was “inactive” in each case.
For the compound `CCCCCCCCCCCC[N+](C)(C)CCOc1ccccc1`, the Potency entry in assay [1] is “inactive”. Further, the Potency was 26.6 µM (active) in assay [3], 6.68 µM (active) in [10], 30.9 µM (active) in [6] and 13.3 µM (active) in assay [9].
Regarding `C[C@]12C=CC(=O)C=C1CC[C@@H]1[C@@H]2CC[C@@]2(C)[C@H]1CC[C@]2(C)O`, the Potency entry in assay [1], in assay [2], in assay [3], in assay [6] and in assay [8] was “inactive” in each case.
Regarding `c1ccc2c(c1)Sc1ccccc1N2CC1CN2CCC1CC2` (stereo not drawn), the Potency in [4] was 23.7 µM (active); in assay [5] it was 13.3 µM (active); in assay [6], 27.6 µM (active); in [9] it was 26.6 µM (active). Further, the Potency result in assay [7] is “inactive”.
Consider `CNC(C)Cc1ccc2c(c1)OCO2` (stereo not drawn), for which the Potency result in assay [1], in assay [4], in [6], in assay [7] and in assay [8] was “inactive” each time. Moreover, the Potency in assay [3] was 47.4 µM (active).
Consider `CC(CC(C#N)(c1ccccc1)c1ccccc1)N(C)C` (stereo not drawn), for which the Potency entry in [1], in [2], in assay [3], in assay [5], in assay [7] and in [8] was “inactive” each time.
`CCCCCCCCC(=O)NCc1ccc(O)c(OC)c1`: the Potency entry in assay [1], in assay [2] and in assay [8] was “inactive” throughout. In addition, the Potency in assay [4], in [10], in [6] and in assay [7] was 0.001 µM (active) throughout.
With `O=C(CCl)c1ccc(Cl)cc1Cl`, the Potency entry in assay [1], in assay [2] and in [8] was “inactive” each time. In addition, in assay [5], the Potency was 26.6 µM (active).
As for `C[C@H](N)[C@H](O)c1ccc(O)c(O)c1`, the Potency entry in [2], in assay [3], in assay [4], in assay [6] and in assay [8] was “inactive” in each case.
For the compound `Cc1nnc2n1-c1sc(CCc3ccc(CC(C)C)cc3)cc1C(c1ccccc1Cl)=NC2C` (stereo not drawn), the Potency in [4] was 26.6 µM (active).
Consider `CC[C@H](O)C(C[C@H](C)N(C)C)(c1ccccc1)c1ccccc1`, for which the Potency entry in [2], in assay [4], in assay [6], in [7], in assay [8] and in [9] was “inactive” throughout. Also, the Potency in assay [10] was 62.3 µM (active).
